Our source for the Euclidean distance values is the supplement of paper PMC10127200.

Each structure is given as a SMILES string. Structures can show the parent of a compound that is named as a salt.

In the first assay the test system is DU145. The experiment in a line: Euclidean distance of Cell Painting phenotypic profile (signed KS, 77 features) to DMSO centroid (dimensionless distance); 5 or 10 uM (library dependent); higher = stronger phenotypic change vs DMSO (phenoactivity). The settings on record: 48 h. The method, boiled down: (§1)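 Harmony extracted 77 features from 20X confocal images (9 fields/well) of stained cells, scoring each as a signed Kolmogorov-Smirnov statistic against same-plate vehicle wells. The cells, five cancer lines and a healthy fibroblast line, had received library compounds for 48 h at 10 or 5 uM depending on library, with 0.1% DMSO final. Phenoactivity is the Euclidean distance from each plate-position-corrected, correlation-weighted, top-dose replicate-averaged profile to the median vehicle profile.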
Regarding `CN(C)CC(c1ccc(O)cc1)C1(O)CCCCC1` (stereo not drawn) [Desvenlafaxine], the Euclidean distance was 0.899.
`O=C1C[C@@H](c2ccc(O[C@@H]3O[C@H](CO)[C@@H](O)[C@H](O)[C@H]3O)cc2)Oc2cc(O)ccc21` [Liquiritin] displayed an Euclidean distance of 0.781.
The same measure, in the same setting: under `OC[C@H]1O[C@@H](Oc2cc(O)cc(/C=C/c3ccc(O)cc3)c2)[C@H](O)[C@@H](O)[C@@H]1O` [Polydatin] stands 1.22.
Turning to `NC(=O)NCCC[C@H](N)C(=O)O` [L-Citrulline], the Euclidean distance was 1.37.
`NS(=O)(=O)c1cc2c(cc1Cl)N=C(CSCc1ccccc1)NS2(=O)=O` [Benzthiazide] had an Euclidean distance of 1.06.
`CCC(=O)NS(=O)(=O)c1ccc(-c2c(-c3ccccc3)noc2C)cc1` [Parecoxib Sodium] had an Euclidean distance of 0.541.
Still for that read-out and setting: the value for `COc1cc(C(=O)O)ccc1NC(=O)[C@@H]1N[C@@H](CC(C)(C)C)[C@](C#N)(c2ccc(Cl)cc2F)[C@H]1c1cccc(Cl)c1F` [Idasanutlin (RG-7388)] was 1.55; that for `O=C1CCCC(=O)C1C(=O)c1ccc(C(F)(F)F)cc1[N+](=O)[O-]` [Nitisinone] was 1.2; that for `Cc1cn[nH]c1` [Fomepizole] was 1.4.
`CC(C)(C)c1cc(/C=C(\C#N)C(N)=S)cc(C(C)(C)C)c1O` [Tyrphostin AG 879]: the Euclidean distance came to 0.926.
The compound `CN1CC[C@H](c2c(O)cc(O)c3c(=O)cc(-c4ccccc4Cl)oc23)[C@H](O)C1` [Flavopiridol HCl] displayed an Euclidean distance of 3.43.
Turning to `COc1ncc(-c2ccc3nccc(-c4ccnnc4)c3c2)cc1NS(=O)(=O)c1ccc(F)cc1F`, the Euclidean distance was determined as 2.84.
In turn, `C[C@@H](NCCCc1cccc(C(F)(F)F)c1)c1cccc2ccccc12` [Cinacalcet HCl] yielded an Euclidean distance of 1.89.
The compound `CO[C@@H]1[C@H](OC(=O)/C=C/C=C/C=C/C=C/C(=O)O)CC[C@]2(CO2)[C@H]1[C@@]1(C)O[C@@H]1CC=C(C)C` [Fumagillin] returned an Euclidean distance of 4.57.
Still for that read-out and setting: under `O=c1[nH]c(=O)n([C@H]2C[C@H](O)[C@@H](CO)O2)cc1C(F)(F)F` [Trifluridine] stands 2.74; under `O=C(Nc1ccccc1)Nc1ccc(-c2ccc(C(=O)[C@@H]3CCC[C@H]3C(=O)O)cc2)cc1`, 0.804.
The compound `N#Cc1cc(CN2CCC(Nc3ncnc4sc(Cl)cc34)CC2)ccc1F` gave an Euclidean distance of 1.03.
`COc1ccc(C2=N[C@@H](c3ccc(Cl)cc3)[C@@H](c3ccc(Cl)cc3)N2C(=O)N2CCNC(=O)C2)c(OC(C)C)c1` [Nutlin-3] yielded an Euclidean distance of 1.03.
`O=NN(CCCl)C(=O)NCCCl` [Carmustine]: the Euclidean distance was 1.29.
Regarding `C=CC(=O)N1CC[C@H](n2nc(C#Cc3cc(OC)cc(OC)c3)c3c(N)ncnc32)C1`, the Euclidean distance stood at 2.08.
In the case of `Cc1cc(OCc2nnc(SC3CCCC3)n2-c2cccnc2)ccc1-c1ccc(S(C)(=O)=O)cc1`, the Euclidean distance stood at 3.15.
Compound `C=CCc1cccc(/C=N/NC(=O)CN2CCN(Cc3ccccc3)CC2)c1O` showed an Euclidean distance of 1.28.
Still for that read-out and setting: the value for `NC(=O)N1CCC(CC(=O)N2CCC([C@H]3c4ncc(Br)cc4CCc4cc(Cl)cc(Br)c43)CC2)CC1` [Lonafarnib] was 1.33.
In turn, `COC(=O)CCC(=O)CN` [Methyl Aminolevulinate Hydrochloride] showed an Euclidean distance of 0.717.
`O=C1N=C(O)NC1(c1ccccc1)c1ccccc1` [Phenytoin sodium] gave an Euclidean distance of 0.884.
Take `O=C1OC(CN2CCOCC2)CN1/N=C/c1ccc([N+](=O)[O-])o1` (stereo not drawn) [Furaltadone HCl]: the Euclidean distance is 1.24.
Regarding `CNC(=O)c1cc(Oc2ccc3nc(N[C@@H]4CCCC[C@H]4O)sc3c2)ccn1`, the Euclidean distance came to 1.3.
As to `Cc1cnc(NC(=O)C2=C(O)c3ccccc3S(=O)(=O)N2C)s1` [Meloxicam], the Euclidean distance amounted to 2.37.
On to `CN(C)CCCOc1nn(Cc2ccccc2)c2ccccc12` [Benzydamine HCl], for which the Euclidean distance turned out to be 1.75.
For `O=C(NCCCNc1nc(Nc2cccc(NC(=O)N3CCCC3)c2)ncc1I)c1cccs1`, the Euclidean distance is 3.26.
`N[C@@H](C(=O)N[C@@H]1C(=O)N2C(C(=O)O)=C(Cl)CS[C@H]12)c1ccccc1` [Cefaclor] gave an Euclidean distance of 0.688.
`Cc1[nH]nc2ccc(-c3cncc(OC[C@@H](N)Cc4ccccc4)c3)cc12` yielded an Euclidean distance of 3.94.
Consider `O=C1Nc2ccccc2/C1=C1/Nc2ccccc2C1=O` [Indirubin], for which the Euclidean distance was 0.786.
Consider `N[C@@H](CCC(=O)O)C(=O)O` [(S)-Glutamic acid], for which the Euclidean distance worked out at 1.47.
On the same count and under the same terms, the value for `CC(=O)NS(=O)(=O)c1ccc(N)cc1` [Sulfacetamide sodium salt hydrate] was 0.872; that for `Cc1cc(-c2ccccc2)nnc1NCCN1CCOCC1` [Minaprine dihydrochloride] was 0.918; that for `COc1cc2c(cc1OC)[C@@H]1Cc3ccc(OC)c(OC)c3CN1CC2` [Rotundine] was 1.07.
Compound `NC(=O)NC1NC(=O)NC1=O` (stereo not drawn) [Allantoin] displayed an Euclidean distance of 1.19.
Compound `O=C(Nc1ccccc1)c1cc([N+](=O)[O-])ccc1Cl` showed an Euclidean distance of 0.645.

Another assay deals with FB. The description is as above. The settings on record: 48 h. In short, it runs like this:
as §1
In the case of `CN(C)CC(c1ccc(O)cc1)C1(O)CCCCC1` (stereo not drawn) [Desvenlafaxine], the Euclidean distance came to 0.932.
Same read-out and setting: the value for `O=C1C[C@@H](c2ccc(O[C@@H]3O[C@H](CO)[C@@H](O)[C@H](O)[C@H]3O)cc2)Oc2cc(O)ccc21` [Liquiritin] was 1.59; that for `OC[C@H]1O[C@@H](Oc2cc(O)cc(/C=C/c3ccc(O)cc3)c2)[C@H](O)[C@@H](O)[C@@H]1O` [Polydatin] was 0.978; that for `NC(=O)NCCC[C@H](N)C(=O)O` [L-Citrulline] was 0.916.
Turning to `NS(=O)(=O)c1cc2c(cc1Cl)N=C(CSCc1ccccc1)NS2(=O)=O` [Benzthiazide], the Euclidean distance amounted to 1.18.
Consider `CCC(=O)NS(=O)(=O)c1ccc(-c2c(-c3ccccc3)noc2C)cc1` [Parecoxib Sodium], for which the Euclidean distance worked out at 0.844.
Compound `COc1cc(C(=O)O)ccc1NC(=O)[C@@H]1N[C@@H](CC(C)(C)C)[C@](C#N)(c2ccc(Cl)cc2F)[C@H]1c1cccc(Cl)c1F` [Idasanutlin (RG-7388)] came in with an Euclidean distance of 1.43.
Take `O=C1CCCC(=O)C1C(=O)c1ccc(C(F)(F)F)cc1[N+](=O)[O-]` [Nitisinone]: the Euclidean distance turned out to be 1.
As for `Cc1cn[nH]c1` [Fomepizole], the Euclidean distance was found to be 0.868.
The compound `CC(C)(C)c1cc(/C=C(\C#N)C(N)=S)cc(C(C)(C)C)c1O` [Tyrphostin AG 879] returned an Euclidean distance of 0.967.
On the same count and under the same terms, the value for `CN1CC[C@H](c2c(O)cc(O)c3c(=O)cc(-c4ccccc4Cl)oc23)[C@H](O)C1` [Flavopiridol HCl] was 3.29; that for `COc1ncc(-c2ccc3nccc(-c4ccnnc4)c3c2)cc1NS(=O)(=O)c1ccc(F)cc1F` was 3.96.
Still for that read-out and setting: the value for `C[C@@H](NCCCc1cccc(C(F)(F)F)c1)c1cccc2ccccc12` [Cinacalcet HCl] was 1.06; that for `CO[C@@H]1[C@H](OC(=O)/C=C/C=C/C=C/C=C/C(=O)O)CC[C@]2(CO2)[C@H]1[C@@]1(C)O[C@@H]1CC=C(C)C` [Fumagillin] was 2.95.
`O=c1[nH]c(=O)n([C@H]2C[C@H](O)[C@@H](CO)O2)cc1C(F)(F)F` [Trifluridine]: the Euclidean distance was 1.07.
The same measure, in the same setting: the value for `O=C(Nc1ccccc1)Nc1ccc(-c2ccc(C(=O)[C@@H]3CCC[C@H]3C(=O)O)cc2)cc1` was 1.29.
Same read-out and setting: the value for `N#Cc1cc(CN2CCC(Nc3ncnc4sc(Cl)cc34)CC2)ccc1F` was 1.19; that for `COc1ccc(C2=N[C@@H](c3ccc(Cl)cc3)[C@@H](c3ccc(Cl)cc3)N2C(=O)N2CCNC(=O)C2)c(OC(C)C)c1` [Nutlin-3] was 2.68.
Regarding `O=NN(CCCl)C(=O)NCCCl` [Carmustine], the Euclidean distance was 0.896.
Turning to `C=CC(=O)N1CC[C@H](n2nc(C#Cc3cc(OC)cc(OC)c3)c3c(N)ncnc32)C1`, the Euclidean distance is 4.1.
On the same count and under the same terms, the value for `Cc1cc(OCc2nnc(SC3CCCC3)n2-c2cccnc2)ccc1-c1ccc(S(C)(=O)=O)cc1` was 2.69.
Consider `C=CCc1cccc(/C=N/NC(=O)CN2CCN(Cc3ccccc3)CC2)c1O`, for which the Euclidean distance was found to be 1.79.
As for `NC(=O)N1CCC(CC(=O)N2CCC([C@H]3c4ncc(Br)cc4CCc4cc(Cl)cc(Br)c43)CC2)CC1` [Lonafarnib], the Euclidean distance worked out at 2.36.
The compound `COC(=O)CCC(=O)CN` [Methyl Aminolevulinate Hydrochloride] returned an Euclidean distance of 0.88.
The same measure, in the same setting: under `O=C1N=C(O)NC1(c1ccccc1)c1ccccc1` [Phenytoin sodium] stands 1.08.
As for `O=C1OC(CN2CCOCC2)CN1/N=C/c1ccc([N+](=O)[O-])o1` (stereo not drawn) [Furaltadone HCl], the Euclidean distance was 1.24.
With `CNC(=O)c1cc(Oc2ccc3nc(N[C@@H]4CCCC[C@H]4O)sc3c2)ccn1`, the Euclidean distance came to 1.9.
Compound `Cc1cnc(NC(=O)C2=C(O)c3ccccc3S(=O)(=O)N2C)s1` [Meloxicam] yielded an Euclidean distance of 0.881.
`CN(C)CCCOc1nn(Cc2ccccc2)c2ccccc12` [Benzydamine HCl] returned an Euclidean distance of 1.24.
The compound `O=C(NCCCNc1nc(Nc2cccc(NC(=O)N3CCCC3)c2)ncc1I)c1cccs1` returned an Euclidean distance of 3.8.
With `N[C@@H](C(=O)N[C@@H]1C(=O)N2C(C(=O)O)=C(Cl)CS[C@H]12)c1ccccc1` [Cefaclor], the Euclidean distance was 0.8.
With `Cc1[nH]nc2ccc(-c3cncc(OC[C@@H](N)Cc4ccccc4)c3)cc12`, the Euclidean distance is 5.02.
For the compound `O=C1Nc2ccccc2/C1=C1/Nc2ccccc2C1=O` [Indirubin], the Euclidean distance was found to be 0.965.
Still for that read-out and setting: the value for `N[C@@H](CCC(=O)O)C(=O)O` [(S)-Glutamic acid] was 0.799; that for `CC(=O)NS(=O)(=O)c1ccc(N)cc1` [Sulfacetamide sodium salt hydrate] was 1.61.
`Cc1cc(-c2ccccc2)nnc1NCCN1CCOCC1` [Minaprine dihydrochloride] came in with an Euclidean distance of 1.32.
The compound `COc1cc2c(cc1OC)[C@@H]1Cc3ccc(OC)c(OC)c3CN1CC2` [Rotundine] showed an Euclidean distance of 1.26.
Consider `NC(=O)NC1NC(=O)NC1=O` (stereo not drawn) [Allantoin], for which the Euclidean distance came out at 0.801.
`O=C(Nc1ccccc1)c1cc([N+](=O)[O-])ccc1Cl`: the Euclidean distance is 1.15.
